The values that follow come from paper PMC7862700, “An all-to-all approach to the identification of sequence-specific readers for epigenetic DNA modifications on cytosine”.

What all share (assay): DAPPL (digital affinity profiling via proximity ligation, sequencing); 10 mM Tris-HCl pH 7.5, 50 mM NaCl, 1 mM DTT, 4% glycerol, room temperature, 30 min; GST-TFs on glutathione beads, 16-mer random dsDNA library, 0.1% formaldehyde crosslink after washing; high values mean tight binding
Holding throughout (conditions): protein: recombinant; tags: N-terminal GST; dsDNA, one strand shown

Assay [1] has as its target T1, ERF (Homo sapiens, UniProt P50548 1-548).
T1 sequence: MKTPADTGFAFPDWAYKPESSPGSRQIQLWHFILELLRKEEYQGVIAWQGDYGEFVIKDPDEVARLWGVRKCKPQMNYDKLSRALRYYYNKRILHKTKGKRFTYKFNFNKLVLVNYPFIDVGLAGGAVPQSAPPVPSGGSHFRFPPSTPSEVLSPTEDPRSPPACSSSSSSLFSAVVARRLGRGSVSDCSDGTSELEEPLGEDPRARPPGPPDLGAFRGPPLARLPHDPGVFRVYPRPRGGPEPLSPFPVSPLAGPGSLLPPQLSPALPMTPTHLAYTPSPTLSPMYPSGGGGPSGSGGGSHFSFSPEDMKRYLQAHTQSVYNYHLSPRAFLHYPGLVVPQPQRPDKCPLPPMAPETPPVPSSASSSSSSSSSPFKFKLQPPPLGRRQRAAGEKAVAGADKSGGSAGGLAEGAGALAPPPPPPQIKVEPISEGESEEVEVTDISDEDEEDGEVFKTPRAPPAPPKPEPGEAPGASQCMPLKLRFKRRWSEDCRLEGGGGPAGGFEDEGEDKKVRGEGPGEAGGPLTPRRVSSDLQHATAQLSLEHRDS
In short, it runs like this:
(§1)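 In yeast, human transcription factors were expressed with a GST fusion, then pulled down on glutathione beads and given DNA barcodes. Pooled with a tag-only sample, they were exposed to 200 nmole of a 16-mer random double-stranded DNA library (Tris/NaCl/DTT/glycerol buffer, room temperature, 30 min), washed, crosslinked with 0.1% formaldehyde, proximity-ligated using BsaI/T4 ligase for 1 h at 37 °C, PCR-amplified and read on an Illumina NextSeq500. Each hexamer's frequency of reads for a factor, divided by the matching frequency for the tag-only sample, gives the binding signal.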

Assay [2] addresses T2, ETV3L (Homo sapiens, UniProt Q6ZN32 1-361).
T2 sequence: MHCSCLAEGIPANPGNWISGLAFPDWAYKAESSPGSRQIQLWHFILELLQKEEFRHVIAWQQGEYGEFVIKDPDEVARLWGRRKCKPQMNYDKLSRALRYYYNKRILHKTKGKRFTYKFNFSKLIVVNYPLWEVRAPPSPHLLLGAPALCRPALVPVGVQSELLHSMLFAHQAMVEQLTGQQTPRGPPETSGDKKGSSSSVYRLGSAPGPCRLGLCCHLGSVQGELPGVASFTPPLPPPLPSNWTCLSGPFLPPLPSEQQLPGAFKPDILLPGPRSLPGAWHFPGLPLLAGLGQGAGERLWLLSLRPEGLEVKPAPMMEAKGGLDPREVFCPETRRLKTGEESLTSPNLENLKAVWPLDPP
In short, it runs like this:
as §1

For assay [3], the target named is T3, ETS2 (Homo sapiens, UniProt P15036 1-469).
T3 sequence: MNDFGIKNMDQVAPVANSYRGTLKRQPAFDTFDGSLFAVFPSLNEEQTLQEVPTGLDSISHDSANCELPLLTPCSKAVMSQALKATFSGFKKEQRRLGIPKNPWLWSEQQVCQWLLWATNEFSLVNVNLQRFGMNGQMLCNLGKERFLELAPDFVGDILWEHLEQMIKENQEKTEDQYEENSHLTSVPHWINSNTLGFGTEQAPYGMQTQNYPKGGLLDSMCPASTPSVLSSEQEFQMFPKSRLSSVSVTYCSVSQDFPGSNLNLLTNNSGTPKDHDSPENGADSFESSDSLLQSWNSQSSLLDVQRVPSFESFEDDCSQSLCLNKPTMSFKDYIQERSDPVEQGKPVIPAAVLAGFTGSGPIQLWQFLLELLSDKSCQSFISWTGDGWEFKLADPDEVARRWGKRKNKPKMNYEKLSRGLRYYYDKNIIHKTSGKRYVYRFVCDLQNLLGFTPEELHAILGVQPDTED
In short, it runs like this:
as §1

In assay [4] the target is T4, SPDEF (Homo sapiens, UniProt O95238 1-335).
T4 sequence: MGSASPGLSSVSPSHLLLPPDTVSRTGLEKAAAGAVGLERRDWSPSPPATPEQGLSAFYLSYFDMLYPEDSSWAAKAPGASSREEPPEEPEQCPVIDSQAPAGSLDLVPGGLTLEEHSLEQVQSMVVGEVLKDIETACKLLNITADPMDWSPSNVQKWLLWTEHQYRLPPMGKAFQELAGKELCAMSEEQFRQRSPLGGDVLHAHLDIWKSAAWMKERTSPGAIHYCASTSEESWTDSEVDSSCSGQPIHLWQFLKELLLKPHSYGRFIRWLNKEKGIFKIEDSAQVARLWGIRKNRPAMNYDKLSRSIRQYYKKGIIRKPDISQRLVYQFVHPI
In short, it runs like this: as §1

Assay [5] addresses T5, ETV7 (Homo sapiens, UniProt Q9Y603 1-341).
T5 sequence: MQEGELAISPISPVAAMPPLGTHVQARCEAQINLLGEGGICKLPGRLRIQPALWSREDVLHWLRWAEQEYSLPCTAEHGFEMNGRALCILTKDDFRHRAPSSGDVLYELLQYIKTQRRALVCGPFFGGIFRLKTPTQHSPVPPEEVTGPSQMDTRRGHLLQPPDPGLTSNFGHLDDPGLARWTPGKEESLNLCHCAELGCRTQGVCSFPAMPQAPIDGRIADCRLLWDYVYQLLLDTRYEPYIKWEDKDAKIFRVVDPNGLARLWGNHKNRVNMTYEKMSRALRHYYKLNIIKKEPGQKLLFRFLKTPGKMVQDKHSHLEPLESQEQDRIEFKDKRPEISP
In short, it runs like this:
as §1

The target of assay [6] is T6, ETV3 (Homo sapiens, UniProt P41162-2 1-143).
T6 sequence: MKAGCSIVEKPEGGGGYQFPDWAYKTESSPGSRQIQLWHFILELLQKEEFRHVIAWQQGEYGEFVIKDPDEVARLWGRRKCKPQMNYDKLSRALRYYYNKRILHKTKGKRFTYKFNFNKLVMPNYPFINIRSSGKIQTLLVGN
In short, it runs like this: as §1

In assay [7] the target is ETV6 (Homo sapiens, UniProt P41212 1-452). In short, it runs like this: as §1
Sequence of ETV6 (P41212 whole entry): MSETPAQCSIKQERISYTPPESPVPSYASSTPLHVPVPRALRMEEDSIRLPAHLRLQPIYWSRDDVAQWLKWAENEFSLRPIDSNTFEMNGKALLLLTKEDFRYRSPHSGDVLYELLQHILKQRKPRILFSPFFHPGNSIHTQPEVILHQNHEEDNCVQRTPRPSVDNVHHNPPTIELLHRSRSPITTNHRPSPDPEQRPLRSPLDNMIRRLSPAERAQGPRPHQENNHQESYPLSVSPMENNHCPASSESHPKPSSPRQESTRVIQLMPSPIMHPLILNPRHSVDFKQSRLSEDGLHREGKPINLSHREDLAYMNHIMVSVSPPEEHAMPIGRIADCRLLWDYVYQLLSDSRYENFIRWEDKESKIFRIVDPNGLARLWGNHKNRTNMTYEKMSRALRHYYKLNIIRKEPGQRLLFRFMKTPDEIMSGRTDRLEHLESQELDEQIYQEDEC

GGCTAG: the binding signal is 1.17 fold enrichment (6-mer frequency, TF over GST control) in assay [1]; 1.06 fold enrichment (6-mer frequency, TF over GST control) in assay [2]; 1.14 fold enrichment (6-mer frequency, TF over GST control) in assay [3]; 1.14 fold enrichment (6-mer frequency, TF over GST control) in assay [4]; 1.2 fold enrichment (6-mer frequency, TF over GST control) in assay [5]; 1.13 fold enrichment (6-mer frequency, TF over GST control) in assay [6]. Further, the binding signal in assay [7] is 1.18 fold enrichment (6-mer frequency, TF over GST control).

As for TAACAG, the binding signal was 1.05 fold enrichment (6-mer frequency, TF over GST control) in assay [1]; 1.05 fold enrichment (6-mer frequency, TF over GST control) in assay [2]; 1.03 fold enrichment (6-mer frequency, TF over GST control) in assay [3]; 1.11 fold enrichment (6-mer frequency, TF over GST control) in assay [4]; 1.09 fold enrichment (6-mer frequency, TF over GST control) in assay [5]; 1.02 fold enrichment (6-mer frequency, TF over GST control) in assay [6]. Besides, the binding signal in assay [7] is 1 fold enrichment (6-mer frequency, TF over GST control).

Regarding AGGTAT, the binding signal in assay [1] is 1.16 fold enrichment (6-mer frequency, TF over GST control); in assay [2] it was 1.02 fold enrichment (6-mer frequency, TF over GST control); in assay [3], 1 fold enrichment (6-mer frequency, TF over GST control); in assay [4] it was 1.12 fold enrichment (6-mer frequency, TF over GST control); in assay [5] it was 1.12 fold enrichment (6-mer frequency, TF over GST control); in assay [6], 1.11 fold enrichment (6-mer frequency, TF over GST control). The binding signal in assay [7] is 1.01 fold enrichment (6-mer frequency, TF over GST control).

For the sequence ACACCT, the binding signal in assay [1] was 1.14 fold enrichment (6-mer frequency, TF over GST control); in assay [2] it was 1.15 fold enrichment (6-mer frequency, TF over GST control); in assay [3], 1.05 fold enrichment (6-mer frequency, TF over GST control); in assay [4], 1.05 fold enrichment (6-mer frequency, TF over GST control); in assay [5] it was 1.11 fold enrichment (6-mer frequency, TF over GST control); in assay [6], 1.08 fold enrichment (6-mer frequency, TF over GST control). Besides, in assay [7], the binding signal is 1.06 fold enrichment (6-mer frequency, TF over GST control).

On to GCACGA, for which the binding signal was 1.13 fold enrichment (6-mer frequency, TF over GST control) in assay [1]; 1 fold enrichment (6-mer frequency, TF over GST control) in assay [2]; 1.03 fold enrichment (6-mer frequency, TF over GST control) in assay [3]; 1 fold enrichment (6-mer frequency, TF over GST control) in assay [4]; 1.19 fold enrichment (6-mer frequency, TF over GST control) in assay [5]; 1.1 fold enrichment (6-mer frequency, TF over GST control) in assay [6]. In assay [7], the binding signal was 1.06 fold enrichment (6-mer frequency, TF over GST control).

Take CGATCG: the binding signal in assay [1] was 1.04 fold enrichment (6-mer frequency, TF over GST control); in assay [2], 1.03 fold enrichment (6-mer frequency, TF over GST control); in assay [3], 1.04 fold enrichment (6-mer frequency, TF over GST control); in assay [4] it was 1.1 fold enrichment (6-mer frequency, TF over GST control); in assay [5], 1 fold enrichment (6-mer frequency, TF over GST control); in assay [6], 1.09 fold enrichment (6-mer frequency, TF over GST control). Besides, in assay [7], the binding signal was 1.03 fold enrichment (6-mer frequency, TF over GST control).

For the sequence TGATCA, the binding signal is 1.15 fold enrichment (6-mer frequency, TF over GST control) in assay [1]; 1.07 fold enrichment (6-mer frequency, TF over GST control) in assay [2]; 1.06 fold enrichment (6-mer frequency, TF over GST control) in assay [3]; 1.05 fold enrichment (6-mer frequency, TF over GST control) in assay [4]; 1.14 fold enrichment (6-mer frequency, TF over GST control) in assay [5]; 1.05 fold enrichment (6-mer frequency, TF over GST control) in assay [6].

With AGCAGC, the binding signal in assay [1] was 1.08 fold enrichment (6-mer frequency, TF over GST control); in assay [2], 1.09 fold enrichment (6-mer frequency, TF over GST control); in assay [3], 1.2 fold enrichment (6-mer frequency, TF over GST control); in assay [4], 1.02 fold enrichment (6-mer frequency, TF over GST control); in assay [5], 1.19 fold enrichment (6-mer frequency, TF over GST control); in assay [6], 1.08 fold enrichment (6-mer frequency, TF over GST control). For the same sequence, the binding signal in assay [7] was 1.04 fold enrichment (6-mer frequency, TF over GST control).

For the sequence CATGTA, the binding signal in assay [1] was 1.2 fold enrichment (6-mer frequency, TF over GST control); in assay [2], 1.16 fold enrichment (6-mer frequency, TF over GST control); in assay [3], 1.04 fold enrichment (6-mer frequency, TF over GST control); in assay [4], 1.13 fold enrichment (6-mer frequency, TF over GST control); in assay [5] it was 1.05 fold enrichment (6-mer frequency, TF over GST control); in assay [6], 1.18 fold enrichment (6-mer frequency, TF over GST control). In addition, the binding signal in assay [7] was 1.04 fold enrichment (6-mer frequency, TF over GST control).

Regarding CACTGG, the binding signal was 1.17 fold enrichment (6-mer frequency, TF over GST control) in assay [1]; 1.16 fold enrichment (6-mer frequency, TF over GST control) in assay [2]; 1.01 fold enrichment (6-mer frequency, TF over GST control) in assay [3]; 1.02 fold enrichment (6-mer frequency, TF over GST control) in assay [4]; 1.03 fold enrichment (6-mer frequency, TF over GST control) in assay [5]; 1.07 fold enrichment (6-mer frequency, TF over GST control) in assay [6]. Further, the binding signal in assay [7] was 1.04 fold enrichment (6-mer frequency, TF over GST control).

For the sequence ATGAAG, the binding signal in assay [1] was 1.12 fold enrichment (6-mer frequency, TF over GST control); in assay [2], 1.05 fold enrichment (6-mer frequency, TF over GST control); in assay [3], 1.06 fold enrichment (6-mer frequency, TF over GST control); in assay [4] it was 1.07 fold enrichment (6-mer frequency, TF over GST control); in assay [5], 1.09 fold enrichment (6-mer frequency, TF over GST control); in assay [6], 1.03 fold enrichment (6-mer frequency, TF over GST control). Further, the binding signal in assay [7] was 1.03 fold enrichment (6-mer frequency, TF over GST control).
